The source of these data is PubChem BioAssay (NCATS).

Records with an inconclusive call do not appear. Entries that show only a call come without a potency. Values without a mark were called inactive. Calls of active or inactive are those of the source. The call rests on the fitted dose curve; in most records, active means well fitted cell-killing curve with a large enough effect; inconclusive means small, poorly fitted or top-dose-only effect, or effect the other way; inactive means no such curve, though single readings can be large or run the other way.
Potency means the concentration at half of the fitted maximal effect.

This assay in a line: Viability qHTS for spleen associated tyrosine kinase inhibitor (SYKi) naive MV4-11 cells (AID 1963823). Further: nearly all actives have a fitted effect of over 40% in size. Particulars: MV4-11 AML viability, CellTiter-Glo luminescence, 72 h; series mostly up to 45 µM. An outline of the steps:
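SYK inhibitor-naive MV4-11 cells, 500 per well, exposed to compounds for 72 hr at 37 C, 5% CO2. Viability read as CellTiter-Glo luminescence after 10 min at room temperature.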
Consider `CC(C)=CCC/C(C)=C/CO[C@@H]1O[C@H](CO)[C@@H](O)[C@H](O)[C@H]1O`, for which the Potency entry was “inactive”. Same read-out and setting: the value for `CC1=CC(=O)[C@]2(O[C@@H]3O[C@@H](C)[C@H](O)[C@@H](O)[C@H]3O)C=CO[C@@H](O[C@@H]3O[C@H](CO)[C@@H](O)[C@H](O)[C@H]3O)[C@H]12` was “inactive”; that for `COc1c2c(c(C)c3c1C(=O)OC3)O[C@@]1(C)CCC3(C(C)(C)O)OC(=O)CC[C@]3(C)[C@H]1C2` (stereo partly drawn) was “inactive”. Same read-out and setting: the figure for `C[C@@H]1O[C@@H](O[C@H]2[C@H](O)[C@@H](O)[C@H](O[C@H]3[C@H](O[C@H]4CC[C@@]5(C)C(=CC[C@@H]6C5CC[C@]5(C)[C@@H]7[C@H](C[C@@H]65)O[C@]5(CC[C@@](C)(CO[C@@H]6O[C@H](CO)[C@@H](O)[C@H](O)[C@H]6O)O5)[C@H]7C)C4)O[C@H](CO)[C@@H](O)[C@@H]3O)O[C@@H]2CO)[C@H](O)[C@H](O)[C@H]1O` (stereo partly drawn) is 0.618 µM (active). Same read-out and setting: the value for `C[C@@]1(F)[C@H](O)[C@@H](CO)O[C@H]1n1ccc(N)nc1=O` was “inactive”; that for `Cc1csc(N(C(=O)CSc2ccc(-c3ccccc3)nn2)C2CC2)n1` was “inactive”; that for `CC(NC(=O)[C@H](Cc1ccccc1)NC(=O)OCc1ccccc1)C(=O)CF` (stereo partly drawn) was “inactive”.

For the compound `CC1CCCCN1CCCOC(=O)c1ccc(OC2CCCCC2)cc1` (stereo not drawn), the Potency was 8.41 µM (active). The same measure, in the same setting: the value for `COc1ccc(NC(=O)c2ccc(-c3ccc(-c4nnc(C)o4)cc3C)cc2)cc1N1CCN(C)CC1` was 23.1 µM (active). The same measure, in the same setting: the entry for `C[C@@H]1CC[C@]2(C(=O)O)CC[C@]3(C)C(=CCC4[C@@]5(C)C[C@@H](O)[C@H](O)[C@@](C)(CO)C5CC[C@]43C)C2[C@H]1C` (stereo partly drawn) is “inactive”. As to `Cc1ccccc1Sc1ccc(/C=C2\SC(=S)NC2=O)cc1[N+](=O)[O-]`, the Potency result was “inactive”. In the case of `COC1=CC(=O)CC(C)C12Oc1cc(OC)cc(O)c1C2=O` (stereo not drawn), the Potency result was “inactive”. Still for that read-out and setting: the value for `CNCCC(Oc1ccc(C(F)(F)F)cc1)c1ccccc1` (stereo not drawn) was 18.8 µM (active); that for `CC(=O)N[C@H]1[C@H](O[C@H]2CC[C@@]3(C)C(CC[C@]4(C)C3CC=C3C5CC(C)(C)CC[C@]5(C(=O)O)C(O)C[C@]34C)C2(C)C)O[C@H](CO[C@@H]2O[C@H](C)[C@H](O)[C@H](O)[C@H]2O[C@@H]2OC[C@@H](O)[C@H](O)[C@H]2O)[C@@H](O)[C@@H]1O` (stereo partly drawn) was 3.48 µM (active); that for `CC1(C)CCCC2(C)C1C(OC(=O)/C=C/C=C/C=O)C=C1COC(=O)C12O` (stereo not drawn) was 5.02 µM (active).

With `Oc1cccc(C2NC(=S)Nc3cccc(F)c32)c1` (stereo not drawn), the Potency was 4.61 µM (active). In the case of `CC1OC(OC2C(OC(=O)[C@]34CCC(C)(C)C[C@H]3C3=CCC5[C@@]6(C)CC[C@H](OC7OC(C(=O)O)C(O)C(O)C7O)C(C)(C)C6CC[C@@]5(C)[C@]3(C)CC4O)OC(CO)C2O)C(O)C(O)C1OC1OCC(O)C(O)C1O` (stereo partly drawn), the viability (% of control) was 70.8% [at 9.25 µM]. `CCN(CC)c1ccc2c(O)c(C=Nc3ccc(CC(=O)O)c(-c4c5c(nc6ccccc46)CCC(C(=O)NN)C5)c3)c(=O)oc2c1` (stereo not drawn): the Potency was 2.59 µM (active). Take `O=C1c2ccccc2C(=O)c2c1ccc(O)c2O`: the Potency is 9.44 µM (active).

In the case of `Cc1cn2cc(CC(=O)N3CCC4(CC3)CN(Cc3ccc(-n5nccn5)cc3Cl)C4)nc2s1`, the Potency was 16.4 µM (active).

As to `CC1(C)CCCC2(C)C(C(=O)O)=CCC12` (stereo not drawn), the Potency entry is “inactive”.

As for `NS(=O)(=O)c1ccc(N2CCN(CC[C@@H]3OCCc4ccccc43)CC2)cc1`, the Potency was 11.6 µM (active).

`COc1cc(C)c(C(=O)NC2C(C)OC(OC3CCC(C)C4C3C=C(C)C3/C(C)=C\CC/C(C)=C/C5(C)C=C(C(=O)O)C(C)CC56OC(=O)/C(=C(\O)C34C)C6=O)C(O)C2(C)O)c(O)c1` (stereo not drawn): the viability (% of control) is 82.6% [at 9.25 µM]. With `COc1ccc(/C=C/C(=O)O[C@@H]2[C@@H](OC(C)=O)[C@@H](OC(C)=O)[C@H](O[C@H]3[C@@H]4C=CO[C@@H](O[C@@H]5O[C@H](CO)[C@@H](O)[C@H](O)[C@H]5O)[C@@H]4[C@@]4(CO)O[C@@H]34)O[C@H]2C)cc1`, the Potency result is “inactive”. Same read-out and setting: the entry for `Cc1ccc(OCCSc2ncccn2)c(Br)c1` is “inactive”; for `CCOc1ccc(C(Nc2ccccn2)c2ccc3ccc(C)nc3c2O)cc1C` (stereo not drawn) it is 23.1 µM (active); for `CC1(C)CCC(C)(C)c2cc3c(cc21)Sc1ccccc1N=C3c1ccc(C(=O)O)cc1` it is “inactive”.

`CC1(C)CC[C@]2(C(=O)O[C@@H]3O[C@H](CO)[C@@H](O)[C@H](O)[C@H]3O)[C@H](O)C[C@]3(C)C(=CCC4[C@@]5(C)CC[C@H](O[C@@H]6OC[C@@H](O)[C@H](O)[C@H]6O)[C@@](C)(C(=O)O)C5CC[C@]43C)[C@@H]2C1` (stereo partly drawn): the Potency result was “inactive”.
